Results from PubChem BioAssay AID1159580 (chemical genetic matrix, 2015).
“And” between values parts separate entries of the source, which are not always exact repeats. Identical values can stand only once. About 2,000 (36%) of roughly 5,500 compounds were called active. Inconclusive results (about 18%) are left out. Some of the results follow. Values without a mark were called inactive. Cut-off read from the data, not from the text of the source: active = normalized growth mostly below about 0.91 (no sharp cut-off); inconclusive = no clear call, values can overlap the other calls; inactive = mostly above about 0.92.

Test: chemical genetic growth profiling, strain panel (AID 1159580);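 note: tested at 20 µM; growth read once vehicle control cultures reached saturation at 30 °C; 1 = growth at the plate median or of vehicle wells; lower values mean less growth of the strain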
Settings: S. cerevisiae deletion strains, growth OD

COc1cc(O)c(C)c(O)c1
normalized growth (locus YAL013W, strain DEP1, active compounds read low): 0.999
normalized growth (locus YAL021C, strain ccr4, active compounds read low): 1.03
normalized growth (locus YAL026C, strain drs2, active compounds read low): 1.02
normalized growth (locus YAL030W, strain snc1, active compounds read low): 1.02
normalized growth (locus YBL061C, strain skt5, active compounds read low): 1.01
normalized growth (locus YBR009C, strain hhf1, active compounds read low): 1.02
normalized growth (locus YBR021W, strain FUR4, active compounds read low): 0.995
normalized growth (locus YBR023C, strain chs3, active compounds read low): 1.02
normalized growth (locus YBR171W, strain sec66, active compounds read low): 1.03
normalized growth (locus YBR229C, strain ROT2, active compounds read low): 0.998
normalized growth (locus YBR231C, strain swc5, active compounds read low): 1.01
normalized growth (locus YBR279W, strain paf1, active compounds read low): 1.01
normalized growth (locus YCL011C, strain gbp2, active compounds read low): 1
normalized growth (locus YCL016C, strain dcc1, active compounds read low): 1
normalized growth (locus YCL029C, strain bik1, active compounds read low): 1.04
normalized growth (locus YCL061C, strain MRC1, active compounds read low): 1.01
normalized growth (locus YCL069W, strain vba3, active compounds read low): 1.01
normalized growth (locus YCR088W, strain abp1, active compounds read low): 1.01
normalized growth (locus YDL005C, strain med2, active compounds read low): 1.01
normalized growth (locus YDL035C, strain GPR1, active compounds read low): 1.01
normalized growth (locus YDL040C, strain nat1, active compounds read low): 1.01
normalized growth (locus YDL074C, strain BRE1, active compounds read low): 1.02
normalized growth (locus YDL101C, strain DUN1, active compounds read low): 1.01
normalized growth (locus YDL134C, strain PPH21, active compounds read low): 1
normalized growth (locus YDL185W, strain tfp1, active compounds read low): 1.02
normalized growth (locus YDL192W, strain arf1, active compounds read low): 1
normalized growth (locus YDR001C, strain nth1, active compounds read low): 1.01
normalized growth (locus YDR069C, strain doa4, active compounds read low): 1.01
normalized growth (locus YDR101C, strain arx1, active compounds read low): 1
normalized growth (locus YDR137W, strain rgp1, active compounds read low): 1.05
normalized growth (locus YDR150W, strain NUM1, active compounds read low): 0.995
normalized growth (locus YDR159W, strain sac3, active compounds read low): 1.01
normalized growth (locus YDR162C, strain NBP2, active compounds read low): 1.02
normalized growth (locus YDR195W, strain ref2): 1.02
normalized growth (locus YDR297W, strain sur2, active compounds read low): 1.01
normalized growth (locus YDR318W, strain mcm21, active compounds read low): 1.01
normalized growth (locus YDR334W, strain swr1, active compounds read low): 1.02
normalized growth (locus YDR335W, strain msn5, active compounds read low): 1.04
normalized growth (locus YDR388W, active compounds read low): 1
normalized growth (locus YDR392W, strain spt3, active compounds read low): 1.03
normalized growth (locus YDR502C, strain sam2, active compounds read low): 1.04
normalized growth (locus YEL003W, strain gim4, active compounds read low): 1.03
normalized growth (locus YEL037C, strain rad23, active compounds read low): 1.02
normalized growth (locus YEL061C, strain CIN8 (second series), active compounds read low): 1.02
normalized growth (locus YEL061C, strain CIN8, active compounds read low): 1
normalized growth (locus YER015W, strain faa2, active compounds read low): 1
normalized growth (locus YER016W, strain bim1, active compounds read low): 1.02
normalized growth (locus YER110C, active compounds read low): 1.01
normalized growth (locus YER111C, strain swi4, active compounds read low): 1.01
normalized growth (locus YER155C, strain BEM2 (second series), active compounds read low): 1.04
normalized growth (locus YER155C, strain BEM2, active compounds read low): 0.999
normalized growth (locus YER167W, strain BCK2, active compounds read low): 1
normalized growth (locus YFR010W, strain ubp6, active compounds read low): 1.02
normalized growth (locus YGL078C, strain dbp3, active compounds read low): 1.03
normalized growth (locus YGL086W, strain mad1, active compounds read low): 1.01
normalized growth (locus YGL167C, strain pmr1, active compounds read low): 1.01
normalized growth (locus YGL173C, strain kem1, active compounds read low): 1.02
normalized growth (locus YGL227W, strain vid30, active compounds read low): 1.01
normalized growth (locus YGL240W, strain doc1, active compounds read low): 0.977
normalized growth (locus YGL248W, strain PDE1, active compounds read low): 1.03
normalized growth (locus YGL253W, strain hxk2, active compounds read low): 1.02
normalized growth (locus YGR135W, strain pre9, active compounds read low): 1.02
normalized growth (locus YGR252W, strain gcn5, active compounds read low): 0.973
normalized growth (locus YHR013C, strain ard1, active compounds read low): 1.01
normalized growth (locus YHR027C, strain rpn1, active compounds read low): 1.01
normalized growth (locus YHR030C, strain SLT2, active compounds read low): 0.997 and 0.992
normalized growth (locus YHR079C, strain IRE1 (second series), active compounds read low): 1.01
normalized growth (locus YHR079C, strain IRE1, active compounds read low): 0.996
normalized growth (locus YHR094C, strain hxt1, active compounds read low): 1.01
normalized growth (locus YHR129C, strain ARP1, active compounds read low): 1.01
normalized growth (locus YHR142W, strain chs7, active compounds read low): 1.02
normalized growth (locus YHR200W, strain rpn10, active compounds read low): 1.02
normalized growth (locus YIL066C, strain RNR3, active compounds read low): 1.02
normalized growth (locus YIL073C, strain SPO22, active compounds read low): 1.13
normalized growth (locus YIL125W, strain kgd1, active compounds read low): 1.02
normalized growth (locus YIR030C, strain dcg1, active compounds read low): 1.01
normalized growth (locus YJL092W, strain hpr5, active compounds read low): 1.01
normalized growth (locus YJL095W, strain BCK1 (second series), active compounds read low): 1.01
normalized growth (locus YJL095W, strain BCK1, active compounds read low): 1.01 and 1
normalized growth (locus YJL115W, strain asf1, active compounds read low): 1.01
normalized growth (locus YJL129C, strain trk1, active compounds read low): 1.05
normalized growth (locus YJL134W, strain LCB3, active compounds read low): 1
normalized growth (locus YJL154C, strain vps35, active compounds read low): 1.01
normalized growth (locus YJL164C, strain tpk1, active compounds read low): 1.03
normalized growth (locus YJL166W, strain qcr8, active compounds read low): 1
normalized growth (locus YJL168C, strain set2, active compounds read low): 1.01
normalized growth (locus YJL187C, strain SWE1 (second series), active compounds read low): 1.01
normalized growth (locus YJL187C, strain SWE1, active compounds read low): 1.01
normalized growth (locus YJR043C, strain POL32, active compounds read low): 1.02
normalized growth (locus YJR066W, strain TOR1, active compounds read low): 0.906
normalized growth (locus YJR075W, strain HOC1, active compounds read low): 1
normalized growth (locus YKL009W, strain mrt4, active compounds read low): 1.16 [resistant] (active)
normalized growth (locus YKL068W, active compounds read low): 1.01
normalized growth (locus YKL085W, strain MDH1 (second series), active compounds read low): 1.02
normalized growth (locus YKL085W, strain MDH1, active compounds read low): 1.02
normalized growth (locus YKL160W, strain elf1, active compounds read low): 1.01
normalized growth (locus YKL190W, strain CNB1, active compounds read low): 0.998
normalized growth (locus YKR001C, strain vps1, active compounds read low): 1.02
normalized growth (locus YKR026C, strain gcn3, active compounds read low): 0.995
normalized growth (locus YKR091W, strain srl3, active compounds read low): 1.01
normalized growth (locus YLL001W, strain dnm1, active compounds read low): 1.01
normalized growth (locus YLL026W, active compounds read low): 1.01
normalized growth (locus YLL041C, strain sdh2, active compounds read low): 1.01
normalized growth (locus YLR027C, strain aat2, active compounds read low): 1.01
normalized growth (locus YLR039C, strain RIC1, active compounds read low): 1.02
normalized growth (locus YLR058C, strain SHM2, active compounds read low): 1.01
normalized growth (locus YLR102C, strain apc9, active compounds read low): 1.01
normalized growth (locus YLR113W, strain HOG1, active compounds read low): 0.975
normalized growth (locus YLR221C, strain rsa3, active compounds read low): 1.01
normalized growth (locus YLR258W, strain gsy2, active compounds read low): 1.02
normalized growth (locus YLR262C, strain YPT6 (second series), active compounds read low): 1.01
normalized growth (locus YLR262C, strain YPT6, active compounds read low): 1.05
normalized growth (locus YLR268W, strain sec22, active compounds read low): 1.02
normalized growth (locus YLR320W, strain mms22, active compounds read low): 1.02
normalized growth (locus YLR330W, strain CHS5, active compounds read low): 1
normalized growth (locus YLR342W, strain FKS1 (second series), active compounds read low): 1
normalized growth (locus YLR342W, strain FKS1, active compounds read low): 1.02
normalized growth (locus YLR357W, strain rsc2, active compounds read low): 1.02
normalized growth (locus YLR370C, strain arc18, active compounds read low): 1.02
normalized growth (locus YLR371W, strain rom2, active compounds read low): 1.01
normalized growth (locus YLR384C, strain iki3, active compounds read low): 1.03
normalized growth (locus YLR418C, strain cdc73, active compounds read low): 1.02
normalized growth (locus YML016C, strain PPZ1, active compounds read low): 1.01
normalized growth (locus YML032C, strain rad52, active compounds read low): 1
normalized growth (locus YML120C, strain ndi1, active compounds read low): 0.97
normalized growth (locus YML124C, strain tub3, active compounds read low): 1.01
normalized growth (locus YMR058W, strain fet3, active compounds read low): 1.01
normalized growth (locus YMR078C, strain ctf18, active compounds read low): 1.03
normalized growth (locus YMR125W, strain sto1, active compounds read low): 1.04
normalized growth (locus YMR129W, active compounds read low): 1.02
normalized growth (locus YMR205C, strain PFK2, active compounds read low): 1.01
normalized growth (locus YMR223W, strain ubp8, active compounds read low): 1.02
normalized growth (locus YMR231W, strain pep5, active compounds read low): 1.02
normalized growth (locus YMR307W, strain GAS1, active compounds read low): 1.01
normalized growth (locus YNL067W, strain RPL9B, active compounds read low): 1.01
normalized growth (locus YNL071W, strain lat1, active compounds read low): 1.03
normalized growth (locus YNL183C, strain NPR1, active compounds read low): 0.92
normalized growth (locus YNL209W, strain ssb2, active compounds read low): 1.03
normalized growth (locus YNL233W, strain BNI4, active compounds read low): 1.01
normalized growth (locus YNL248C, strain rpa49, active compounds read low): 1.04
normalized growth (locus YNL250W, strain rad50, active compounds read low): 1.03
normalized growth (locus YNL271C, strain bni1, active compounds read low): 1.03
normalized growth (locus YNL298W, strain CLA4, active compounds read low): 1.03
normalized growth (locus YNL307C, strain MCK1, active compounds read low): 1.03
normalized growth (locus YNL322C, strain KRE1 (second series), active compounds read low): 1.02
normalized growth (locus YNR049C, strain mso1, active compounds read low): 1.01
normalized growth (locus YNR052C, strain pop2, active compounds read low): 1.01
normalized growth (locus YOL006C, strain TOP1, active compounds read low): 1.19
normalized growth (locus YOL012C, strain htz1): 0.903
normalized growth (locus YOL147C, strain pex11, active compounds read low): 1.02
normalized growth (locus YOR001W, strain rrp6, active compounds read low): 1.02
normalized growth (locus YOR061W, strain CKA2, active compounds read low): 1.01
normalized growth (locus YOR069W, strain VPS5, active compounds read low): 1.01
normalized growth (locus YOR070C, strain gyp1, active compounds read low): 1.01
normalized growth (locus YOR080W, strain dia2, active compounds read low): 1.02
normalized growth (locus YOR083W, strain WHI5, active compounds read low): 1.01
normalized growth (locus YOR106W, strain vam3, active compounds read low): 0.998
normalized growth (locus YOR136W, strain idh2, active compounds read low): 1.02
normalized growth (locus YOR144C, strain elg1, active compounds read low): 1.01
normalized growth (locus YOR184W, strain ser1, active compounds read low): 1.02
normalized growth (locus YOR231W, strain MKK1, active compounds read low): 1.01
normalized growth (locus YOR265W, strain rbl2, active compounds read low): 1.01
normalized growth (locus YOR270C, strain vph1, active compounds read low): 1.05
normalized growth (locus YOR290C, strain snf2, active compounds read low): 0.988
normalized growth (locus YOR316C, strain cot1, active compounds read low): 1.01
normalized growth (locus YPL051W, strain arl3, active compounds read low): 1.02
normalized growth (locus YPL078C, strain atp4, active compounds read low): 1.03
normalized growth (locus YPL106C, strain sse1, active compounds read low): 1.01
normalized growth (locus YPL240C, strain hsp82, active compounds read low): 1.02
normalized growth (locus YPL241C, strain CIN2, active compounds read low): 1
normalized growth (locus YPL256C, strain CLN2, active compounds read low): 0.985
normalized growth (locus YPR119W, strain clb2, active compounds read low): 1.01
normalized growth (locus YPR141C, strain kar3, active compounds read low): 1.01
normalized growth (locus YPR163C, strain tif3, active compounds read low): 1.03
normalized growth (locus YPR167C, strain met16, active compounds read low): 1.03
normalized growth (strain wtn01, active compounds read low): 1.02
